From ChEMBL document CHEMBL3433997, “St. Jude Leishmania screening dataset” (2016)

Columns and labels:
Assay type in all cases: functional
[1] = biological target: Solute carrier family 2, facilitated glucose transporter member 1 (Homo sapiens) (UniProt P11166); test: ST_JUDE_LEISH: Cytotoxicity at 2uM final concentration against transgenic Leishmania Mexicana promastigotes LmGLUT1 that are glucose transport deficient and complemented with the human glucose transporter GLUT1. Activity is measured by DNA content using SYBR green in vitro
[2] = biological target: Hexose transporter 1 (Plasmodium falciparum) (UniProt O97467); test: ST_JUDE_LEISH: Cytotoxicity at 2uM final concentration against transgenic Leishmania Mexicana promastigotes LmPfHT that are glucose transport deficient and complemented with the Plasmodium falciparum hexose transporter. Activity is measured by DNA content using SYBR green in vitro
[3] = biological target: Glucose transporter (Leishmania mexicana) (UniProt O61059); test: ST_JUDE_LEISH: Cytotoxicity at 2uM final concentration against transgenic Leishmania Mexicana promastigotes LmGT2 that are glucose transport deficient and complemented with the L. Mexicana glucose transporter 2. Activity is measured by DNA content using SYBR green in vitro

Solute carrier family 2, facilitated glucose transporter member 1 (Homo sapiens), sequence (P11166 whole entry): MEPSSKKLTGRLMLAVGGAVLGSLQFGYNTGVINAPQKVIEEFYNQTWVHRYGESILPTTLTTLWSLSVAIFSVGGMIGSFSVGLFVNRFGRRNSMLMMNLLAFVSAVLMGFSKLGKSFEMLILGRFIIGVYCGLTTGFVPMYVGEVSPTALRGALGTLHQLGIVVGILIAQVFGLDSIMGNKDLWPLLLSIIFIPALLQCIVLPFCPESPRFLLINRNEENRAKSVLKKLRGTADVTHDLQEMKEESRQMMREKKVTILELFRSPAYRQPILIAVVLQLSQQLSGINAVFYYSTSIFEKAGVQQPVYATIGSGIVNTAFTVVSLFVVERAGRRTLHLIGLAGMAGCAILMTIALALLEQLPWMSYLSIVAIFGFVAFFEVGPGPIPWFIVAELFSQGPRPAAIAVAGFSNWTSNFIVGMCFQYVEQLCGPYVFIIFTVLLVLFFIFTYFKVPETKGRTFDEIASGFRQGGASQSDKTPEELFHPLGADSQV

Row | Structure (SMILES) | inhibition [1] [%] | inhibition [2] [%] | inhibition [3] [%]
1 | CCCCCCN1CCC(NCc2cccc(C#N)c2)CC1 | 0.29 | 0.77 | 2.03
2 | CCN(CC)CCOc1ccc(Nc2ncc3cc(-c4c(Cl)cccc4Cl)c(=O)n(C)c3n2)cc1 | 75.8 | 83.3 | 17.9
3 | COc1cc(Cc2cnc(N)nc2N)c2c(c1OC)OC(C)C=C2 (configuration not stated) | 1.59 | 2.39 | 2.25
4 | COc1cc(Cc2cnc(N)nc2N)ccc1Oc1ccc(N)cc1 | 1.44 | 0.48 | 0.97
5 | CC1CCCN(S(=O)(=O)c2ccc(NC(=O)c3cc(-c4ccccc4O)n[nH]3)cc2)C1 (configuration not stated) | 1.49 | 3.54 | 0.62
6 | O=C(Nc1ccc(-c2cncc(NCCCN3CCCC3)c2)cc1)c1ccccc1 | 1.36 | 1.48 | 1.55
7 | CC(C)N1CCN(C(CN2CCN(CCCOc3ccccc3-c3ccccc3)CC2)c2ccc(F)cc2)CC1 (configuration not stated) | 6.32 | 5.02 | 5.95
8 | COc1ccc(NC(=O)Nc2cc(C)nc3ccccc23)cc1Cl | 9.47 | 8.02 | 7.39
9 | COc1ccc2[nH]ccc(=NN=Cc3cccc(C)n3)c2c1 | 18.7 | 14.9 | 11.8
10 | COc1ccc(C=NNc2ccnc3cc(F)c(C)cc23)c2ccccc12 | 8.78 | 8.43 | 4.95
11 | O=C(O)c1ccc(NC(=O)C2CC(=O)N(Cc3ccc(Cl)cc3)C(=Nc3ccc(Cl)cc3)S2)cc1 (configuration not stated) | 2.23 | 2.86 | 1.01
12 | CN(C)CCOc1cc(NC(=O)Nc2ccc(-c3ccncc3)c(Cl)c2)ccc1I | 2.24 | 1.09 | 1.54
13 | COc1cc(Cc2cnc(N)nc2N)cc(OCCCCCC(=O)O)c1OC | 6.91 | 5.78 | 5.12
14 | COc1ccc(C2CC(c3cccs3)=NN2C(=O)COc2cccc3c2CCCC3O)cc1OC (configuration not stated) | -1.84 | -0.04 | 4.14
15 | CCc1cn2c3c(cc(C(=O)N[C@@H](Cc4cccc(Cl)c4)[C@H](O)CNC4CCCCC4)cc13)N(C)S(=O)(=O)CC2 | -0.29 | 1.09 | -0.36
16 | Cc1cc(CNCCCCCCNCc2ccc(-c3ccccc3)cc2)ccc1O | 7.54 | 7.79 | 4.84
17 | O=C(Nc1ccccc1)N1CCOC(CCN2CCC(F)(F)CC2)(c2ccc(Cl)c(Cl)c2)C1 (configuration not stated) | 2.76 | 4.85 | 1.24

Row | Structure (SMILES) | inhibition [1] [%] | inhibition [2] [%] | inhibition [3] [%]
18 | O=S(=O)(Nc1ccc2nccc(N3CCNCC3)c2c1)c1ccc2c(Cl)cccc2c1 | 0.28 | -0.67 | -0.37
19 | CC(=O)Nc1ccc(CN2Cc3ccc(NC(=O)Nc4ccc(Oc5ccccc5)cc4)cc3C2)s1 | 1.61 | -0.21 | 1.94
20 | COc1ccc(N2CCN(CCCCNC(=O)c3ccc(NC(=O)c4cc(C(F)(F)F)cc(C(F)(F)F)c4)cc3)CC2)c(OC)c1 | 1.62 | 1.33 | 1.33
21 | Nc1c2c(nc3cc(NC(=O)c4ccc([N+](=O)[O-])cc4)ccc13)CCCC2 | 5.2 | 9.51 | 4.23
22 | CCCc1cc(NC2CCN(C)CC2)nc(Nc2cccc(OC)c2)n1 | 8.68 | 6.18 | 6.84
23 | CCC(C)CN1CCN(c2ccc(NC(=O)c3cccs3)cc2)CC1C (configuration not stated) | 0.37 | 0.02 | 1.01
24 | COc1cc(C(=O)N2CCOC(CCN3CCc4c(c5ccccc5n4C)C3)(c3ccc(Cl)c(Cl)c3)C2)cc(OC)c1OC (configuration not stated) | -0.35 | 0 | -1.26
25 | N#Cc1cccc(NC(=O)Nc2ccc(-c3csc(-c4nc5ccccc5[nH]4)c3)cc2)c1 | 7.99 | 9.33 | 3.91
26 | Cc1nnc(Sc2ncnc3scc(-c4ccc(F)cc4)c23)s1 | 2.38 | 3.03 | 1.02
27 | Cc1cc(N2CCCC2)nc(Nc2ccc(NC(=O)c3ccccc3C)cc2)n1 | -1.05 | 6.45 | 0.46
28 | O=C(Nc1cccnc1)c1cc(C(=O)Nc2cccnc2)cc([N+](=O)[O-])c1 | 0.86 | 3.44 | 0.83
29 | COc1cc(NC(=O)/C=C/c2ccccc2OC(F)(F)F)cc(OCCN2CCC(O)(c3ccccc3)CC2)c1 | 7.57 | 5.55 | 5.81
30 | CCN(CC)CCCNCc1ccc(-c2ccc(C(F)(F)F)cc2)cc1 | 5.63 | 2.78 | -0.45
31 | CCCNCc1ccc(-c2ccc(CN(CCOC)C(=O)CCc3ccc(OC)cc3)cc2)nc1 | 0.6 | -1.02 | 1.11
32 | COc1ccc2nccc([C@@H](O)CN3CCC(NCc4nc5ccccc5s4)CC3)c2c1 | 4.29 | 6.41 | -0.69
33 | N=C(N)c1ccc(Nc2nccc(Nc3nc(-c4ccccc4)cs3)n2)cc1 | 0.38 | 0.47 | -0.9
34 | Cc1cc(=NN=Cc2ccc(Cl)cc2)c2cccc(C)c2[nH]1 | 10.4 | 9.15 | 6.63
